PubChem BioAssay (NCI)
This is part of a sample that, as a whole, favours compounds with a hit. Of some 79,000 tested, about 15% had one in any assay. Unmarked numbers belong to inactive results. Activity calls are given as the source filed them. Cut-off read from the data, not from the text of the source: active = growth inhibition above about 70%; inactive = the rest.

Experiments:
[1] = NCI Yeast Anticancer Drug Screen. Data for the rad50 strain (AID 155);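 note: 0% = growth of vehicle-only cultures of the same strain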; conditions: S. cerevisiae rad50 strain growth inhibition, stronger effect = higher value
Procedure, shortened: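 Yeast carrying a defined DNA repair defect were exposed to test compounds, and growth was compared with vehicle-treated controls to give percent inhibition.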

[2] = NCI Yeast Anticancer Drug Screen. Data for the mec2-1 strain (AID 157); conditions: S. cerevisiae mec2-1 strain, stronger effect = higher value
Procedure, shortened: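 Vehicle-treated cultures served as reference for growth inhibition of compound-exposed mec2-1 yeast.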

[3] = NCI Yeast Anticancer Drug Screen. Data for the sgs1 mgt1 strain (AID 161);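 note: 0% = growth of cultures given vehicle only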; conditions: S. cerevisiae sgs1 mgt1 strain, stronger effect = higher value
Procedure, shortened: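 Inhibition of yeast growth, normalised to vehicle-treated controls, is reported for a strain bearing genetic alterations in DNA damage repair.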

[4] = NCI Yeast Anticancer Drug Screen. Data for the cln2 rad14 strain (AID 165);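 note: 0% = growth equal to vehicle treated cultures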; conditions: S. cerevisiae cln2 rad14 strain, stronger effect = higher value
Procedure, shortened: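 Each compound was tested on cln2 rad14 yeast. Inhibition of growth was calculated against vehicle-exposed controls.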

[5] = NCI Yeast Anticancer Drug Screen. Data for the bub3 strain (AID 167); conditions: S. cerevisiae bub3 mutant strain, stronger effect = higher value
Procedure, shortened: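 Compounds were applied to a genetically altered yeast strain carrying a cell-cycle control defect. Growth inhibition was scored against vehicle-treated controls.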

[6] = NCI Yeast Anticancer Drug Screen. Data for the mlh1 rad18 strain (AID 175); conditions: S. cerevisiae mlh1 rad18 strain growth inhibition, stronger effect = higher value
Procedure, shortened: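 Vehicle-treated cultures served as the reference for growth inhibition in a yeast strain carrying DNA damage repair alterations exposed to each compound.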

[7] = at 5.0 µM (retest, dose inferred, filed as 0.5)
[8] = at 50.0 µM (retest, dose inferred, filed as 5.0)

SMILES	growth inhibition [1, 7]	growth inhibition [1, 8]	growth inhibition ([1]; at 50.0 µM)	growth inhibition [2, 7]	growth inhibition [2, 8]	growth inhibition ([2]; at 50.0 µM)	growth inhibition [3, 7]	growth inhibition [3, 8]	growth inhibition ([3]; at 50.0 µM)	growth inhibition [4, 7]	growth inhibition [4, 8]	growth inhibition ([4]; at 50.0 µM)	growth inhibition [5, 7]	growth inhibition [5, 8]	growth inhibition ([5]; at 50.0 µM)	growth inhibition [6, 7]	growth inhibition [6, 8]	growth inhibition ([6]; at 50.0 µM)
CN=C(N)N/N=C(\C)c1ccc2sc3ccc(/C(C)=N/NC(N)=NC)cc3c2c1	49%	55%	74.7% (active)	-4%	-2%	24.5%	23%	14%	13%	17%	7%	20.8%	24%	20%	-8.5%	14%	17%	30.2%
CCCCSc1ccc(C(SCCN(CC)CC)c2ccccc2)cc1 (configuration not stated)	12%	99% (active)	99.8% (active)	11%	100% (active)	99.8% (active)	45%	100% (active)	99.8% (active)	32%	99% (active)	99.8% (active)	36%	99% (active)	99.7% (active)	27%	99% (active)	99.7% (active)
CN(C=O)NC(=O)N(CCCl)N=O	19%	21%	55.2%	13%	1%	62.5%	22%	21%	-13.2%	23%	16%	11.2%	12%	4%	-9.1%	16%	23%	-11.4%
COc1ccccc1/C=C/[N+](=O)[O-]	90% (active)	98% (active)	99.6% (active)	65%	99% (active)	99.7% (active)	87% (active)	99% (active)	99.2% (active)	62%	99% (active)	99.3% (active)	74% (active)	98% (active)	99.2% (active)	96% (active)	99% (active)	99% (active)
COc1ccc([Se][Se]c2ccc(OC)cc2OC)c(OC)c1	18%	18%	88.3% (active)	23%	23%	89.8% (active)	18%	18%	88.5% (active)	9%	9%	90% (active)	-4%	-4%	89.7% (active)	12%	12%	88.4% (active)
COC1CC(OC2C(C)OC(OC3C(C)OC(OC4CCC5(C)C(=CCC6(O)C5CC(OC(=O)c5ccc(O)cc5)C5(C)C(O)(C(C)=O)CCC65O)C4)CC3OC)CC2OC)OC(C)C1O (configuration not stated) (tested in a mixture with another compound)	1%	68%	45.9%	8%	82% (active)	39.1%	1%	89% (active)	68.7%	-7%	49%	48.6%	6%	74% (active)	60.5%	-3%	83% (active)	55.1%
CCc1c[c]([Hg][Cl])c(CC)c(CC)c1CC	5%	99% (active)	99.4% (active)	68%	99% (active)	99.7% (active)	40%	100% (active)	99.7% (active)	2%	90% (active)	23.7%	7%	99% (active)	16.1%	35%	99% (active)	98.6% (active)
CC(=O)NC1C(O[C@H]2CC[C@@]3(C)C(CC[C@]4(C)C3CC=C3C5CC(C)(C)CC[C@]5(C(=O)O)CCC34C)C2(C)C)OC(CO)C(O)C1O (some centres not stated)	42%	98% (active)	91% (active)	69%	99% (active)	92.8% (active)	44%	99% (active)	90.2% (active)	74% (active)	99% (active)	91% (active)	77% (active)	98% (active)	91.2% (active)	48%	99% (active)	90% (active)
CC(C=O)[Se]c1ccccc1 (configuration not stated)	-2%	57%	91.9% (active)	8%	53%	77.7% (active)	-3%	72% (active)	86.2% (active)	-9%	48%	48.6%	11%	67%	86.8% (active)	12%	73% (active)	91.5% (active)
O=[N+]([O-])c1cc[n+]([O-])c2ccccc12	99% (active)	98% (active)	99.2% (active)	100% (active)	99% (active)	53.9%	99% (active)	99% (active)	54.9%	100% (active)	100% (active)	99.3% (active)	98% (active)	99% (active)	49.5%	99% (active)	99% (active)	98% (active)
CCN1CCC(O)(c2ccc(Cl)cc2)C(C(=O)c2ccc(Cl)cc2)C1 (configuration not stated)	-8%	65%	99% (active)	6%	74% (active)	97.8% (active)	3%	67%	98.8% (active)	-7%	93% (active)	97.2% (active)	18%	80% (active)	98.5% (active)	3%	77% (active)	98.5% (active)
O=[N+]([O-])O.[In]	9%	49%	11.6%	17%	53%	44.2%	6%	43%	50.3%	3%	22%	-24.1%	11%	58%	-1.85%	13%	55%	65.3%
O=C(C[n+]1ccccc1)C1CCc2ccccc2C1 (configuration not stated)	-3%	-4%	9.25%	0%	-2%	5.7%	-1%	0%	-1.5%	0%	-5%	39%	-2%	-3%	-21.1%	-6%	-6%	3.2%
Oc1cc(Cl)c(Cl)cc1Cl.[Cu+2]	78% (active)	96% (active)	99% (active)	45%	98% (active)	98.9% (active)	48%	70% (active)	99.3% (active)	21%	98% (active)	97.7% (active)	97% (active)	97% (active)	99% (active)	91% (active)	97% (active)	99.2% (active)
CC(=O)CC(=O)Nc1c(C)[c]([Hg][O]C(C)=O)c(C)[c]([Hg][O]C(C)=O)[c]1[Hg][O]C(C)=O	60%	93% (active)	90.8% (active)	99% (active)	94% (active)	92.6% (active)	57%	94% (active)	92.8% (active)	33%	93% (active)	88% (active)	99% (active)	94% (active)	92.2% (active)	85% (active)	93% (active)	90% (active)
Cc1cc([N+](=O)[O-])c2ccccc2[n+]1[O-]	99% (active)	99% (active)	99.1% (active)	100% (active)	100% (active)	99.5% (active)	99% (active)	99% (active)	48.6%	100% (active)	100% (active)	58.4%	99% (active)	99% (active)	99.2% (active)	100% (active)	100% (active)	49.8%
Cc1ccc(OP(=O)(Oc2ccc(C)cc2)Oc2ccc(C)cc2)cc1.Cc1ccc(OP(=O)(Oc2ccc(C)cc2)Oc2ccc(C)cc2)cc1.Cc1ccc(OP(=O)(Oc2ccc(C)cc2)Oc2ccc(C)cc2)cc1.Cc1ccc(OP(=O)(Oc2ccc(C)cc2)Oc2cccc(C)c2)cc1.[Cd+2].[O-][Cl+3]([O-])([O-])O	12%	64%	58.6%	6%	33%	45%	9%	29%	20%	-11%	32%	62.6%	10%	23%	36.6%	10%	36%	39.2%
COc1ccc(O)c(/C=C/[N+](=O)[O-])c1	16%	99% (active)	99.4% (active)	-1%	99% (active)	98.8% (active)	20%	99% (active)	99.1% (active)	5%	98% (active)	99.2% (active)	41%	99% (active)	99.3% (active)	21%	99% (active)	98.9% (active)
CCCC(C)c1ccccc1OP(=S)(S)Oc1ccccc1C(C)CCC (configuration not stated)	-3%	-3%	97.3% (active)	-2%	-1%	97.8% (active)	2%	-2%	97.5% (active)	3%	0%	96.5% (active)	-5%	0%	95.8% (active)	0%	-3%	97.2% (active)
